Assay outcomes: PubChem, several laboratories
PrP UTR inh – inhibition of PrP 5' UTR reporter expression; cell-based PrP 5' UTR mRNA reporter, plate reader; inhibition, % (no concentration beside the values); AID 488862; 0.35% of 340,000 active; in the data active means inhibition above about 52%; further: 0 = median of the neutral control wells
ugtP null kill – kills S. aureus RN4220 lacking UgtP; growth inhibition, % (no concentration beside the values); S. aureus RN4220 ugtP deletion, OD600 growth, 16 h; AID 1259309; 0.54% of 330,000 active; in the data active means growth inhibition above about 68%;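 further: plate controls were untreated wells for no effect and antibiotic for full effect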
TcdB GH inh – TcdB glycohydrolase inhibition | P18177 | TcdB glycohydrolase enzymatic assay, plate reader | inhibition, % at 9.99 µM | 0.24% of 350,000 active | AID 652162; in the data active means inhibition above about 10%
Target sequence (P18177 whole entry, looked up): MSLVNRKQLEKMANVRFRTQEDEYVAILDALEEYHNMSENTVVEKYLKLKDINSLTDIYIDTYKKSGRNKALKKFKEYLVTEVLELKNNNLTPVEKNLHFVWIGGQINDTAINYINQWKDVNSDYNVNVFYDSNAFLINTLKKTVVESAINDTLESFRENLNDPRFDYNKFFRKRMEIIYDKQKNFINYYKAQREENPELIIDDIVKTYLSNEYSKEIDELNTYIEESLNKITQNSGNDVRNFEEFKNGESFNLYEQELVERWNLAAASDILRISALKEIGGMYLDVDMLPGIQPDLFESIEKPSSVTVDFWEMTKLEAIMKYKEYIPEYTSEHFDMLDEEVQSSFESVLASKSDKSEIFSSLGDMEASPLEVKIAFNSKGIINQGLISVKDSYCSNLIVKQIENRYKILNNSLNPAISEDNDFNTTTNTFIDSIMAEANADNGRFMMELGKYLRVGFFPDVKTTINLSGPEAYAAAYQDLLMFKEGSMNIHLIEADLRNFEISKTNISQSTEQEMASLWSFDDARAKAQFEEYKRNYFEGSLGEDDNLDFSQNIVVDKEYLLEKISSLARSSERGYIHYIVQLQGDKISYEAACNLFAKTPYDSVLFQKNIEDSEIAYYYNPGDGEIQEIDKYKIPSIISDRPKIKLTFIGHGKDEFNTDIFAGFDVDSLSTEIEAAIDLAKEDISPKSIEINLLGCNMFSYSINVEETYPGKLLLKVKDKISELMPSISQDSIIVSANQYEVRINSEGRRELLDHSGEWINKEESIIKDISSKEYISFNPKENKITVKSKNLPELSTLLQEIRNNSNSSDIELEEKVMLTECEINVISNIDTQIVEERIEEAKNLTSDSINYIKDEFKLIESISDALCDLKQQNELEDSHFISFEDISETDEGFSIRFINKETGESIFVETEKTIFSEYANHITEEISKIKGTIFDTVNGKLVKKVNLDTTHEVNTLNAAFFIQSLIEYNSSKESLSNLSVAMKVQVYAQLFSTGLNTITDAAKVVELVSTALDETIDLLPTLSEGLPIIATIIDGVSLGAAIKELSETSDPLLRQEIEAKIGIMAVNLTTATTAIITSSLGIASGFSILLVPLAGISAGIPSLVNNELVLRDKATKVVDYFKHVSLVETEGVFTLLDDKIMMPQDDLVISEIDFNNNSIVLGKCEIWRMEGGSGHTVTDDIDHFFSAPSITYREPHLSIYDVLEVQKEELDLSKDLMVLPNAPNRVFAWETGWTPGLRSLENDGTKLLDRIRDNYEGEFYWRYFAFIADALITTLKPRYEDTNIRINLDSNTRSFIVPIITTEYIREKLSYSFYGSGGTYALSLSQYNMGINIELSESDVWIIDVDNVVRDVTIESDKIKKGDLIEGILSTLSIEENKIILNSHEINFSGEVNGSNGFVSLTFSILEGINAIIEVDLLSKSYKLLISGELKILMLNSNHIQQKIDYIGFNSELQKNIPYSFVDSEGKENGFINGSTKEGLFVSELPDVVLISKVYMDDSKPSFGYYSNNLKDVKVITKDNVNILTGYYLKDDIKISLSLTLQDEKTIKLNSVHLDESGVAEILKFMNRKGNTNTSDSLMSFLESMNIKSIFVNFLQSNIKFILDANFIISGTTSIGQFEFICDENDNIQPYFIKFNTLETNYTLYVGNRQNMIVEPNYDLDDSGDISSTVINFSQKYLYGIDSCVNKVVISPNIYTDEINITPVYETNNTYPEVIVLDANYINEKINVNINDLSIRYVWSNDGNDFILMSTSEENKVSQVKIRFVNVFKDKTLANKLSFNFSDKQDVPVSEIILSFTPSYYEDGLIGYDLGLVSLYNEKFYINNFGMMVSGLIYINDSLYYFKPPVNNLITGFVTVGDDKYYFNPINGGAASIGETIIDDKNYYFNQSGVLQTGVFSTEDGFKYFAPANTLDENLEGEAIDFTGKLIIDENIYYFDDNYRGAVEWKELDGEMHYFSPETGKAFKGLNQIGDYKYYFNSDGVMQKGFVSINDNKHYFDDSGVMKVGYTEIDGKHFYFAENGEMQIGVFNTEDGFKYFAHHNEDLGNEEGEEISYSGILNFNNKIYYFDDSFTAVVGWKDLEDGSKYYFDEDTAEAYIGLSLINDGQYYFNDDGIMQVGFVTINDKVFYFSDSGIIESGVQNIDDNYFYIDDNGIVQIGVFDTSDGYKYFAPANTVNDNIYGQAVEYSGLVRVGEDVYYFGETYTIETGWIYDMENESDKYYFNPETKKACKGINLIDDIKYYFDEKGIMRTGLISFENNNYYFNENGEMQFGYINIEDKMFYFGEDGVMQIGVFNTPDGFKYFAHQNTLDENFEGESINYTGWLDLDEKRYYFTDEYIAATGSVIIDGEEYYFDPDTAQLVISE
RN4220 kill – kills Staphylococcus aureus RN4220 | S. aureus RN4220 growth, OD600, 16 h | inhibition, % (no concentration beside the values) | 0.33% of 330,000 active | AID 1259311; in the data active means inhibition above about 85%;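 further: plate controls were untreated cells for no effect and reference antibiotic for full effect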
PfHsp40 rescue – rescue of PfHsp40-mediated yeast toxicity; 0.68% of 340,000 active; growth rescue, % at 12.5 µM; S. cerevisiae expressing PfHsp40, growth rescue, ATP luminescence; in the data active means growth rescue above about 28%, passing the limit was not always enough;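 further: yeast W303a lacking pdr1 and pdr3 grown in galactose medium; growth measured after three days at 30 °C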
Active calls of the source: *; nt = not tested or not shown. Sampled rows, rich in hits. Any-hit rate of the full collection: about 1.2%.

SMILES	PrP UTR inh	ugtP null kill	TcdB GH inh	RN4220 kill	PfHsp40 rescue
NS(=O)(=O)c1ccc(NC(=S)NC2CCCCCC2)cc1	4	1	nt	2	0
O=C(Nc1ccc2c(c1)[C@@H]1C[C@@H](CC(=O)N3CCOCC3)O[C@H](CO)[C@@H]1O2)Nc1ccccc1F	nt	nt	-1	nt	nt
Cc1ccccc1Oc1cc(-n2ncc(Cl)c(Cl)c2=O)ncn1	-10	92*	0	58	-2
Cc1c(O)ccc(NC(=O)/C=C/c2ccccc2)c1C	-9	-4	17*	3	1
Cc1nn2c(NCc3ccccn3)cc(C(C)C)nc2c1-c1ccccc1	-12	0	0	-2	37*
O=C(NN=Cc1ccc(O)cc1)c1cc[n+](Cc2ccccc2)cc1	nt	4	nt	3	nt
Cc1ccc(-c2nc(N)sc2-c2ccccc2)cc1C	-90	96*	nt	-12	-1
CC(C)CSc1n[nH]c(=S)s1	10	-6	1	5	213*
Cn1nc(C(=O)Nc2cc(Cl)ccc2N2CCCC2)c2ccccc2c1=O	4	100*	1	100*	0
COc1ccc(NC(=O)N(C)C[C@H]2OCCCC[C@@H](C)Oc3ccc(NC(=O)Nc4c(C)noc4C)cc3C(=O)N([C@H](C)CO)C[C@H]2C)cc1	nt	nt	0	nt	nt
CN1C(=O)c2cc(NC(=O)C3CCC3)ccc2OC[C@@H]2O[C@@H](CC(=O)NCC3CCCCC3)CC[C@@H]21	nt	nt	1	nt	nt
Oc1ccccc1-c1cc(-c2ccc3c(c2)OCCO3)n[nH]1	-32	19	nt	29	476*
Nc1nc2sc3c(c2c(=O)s1)CCCC3	-50	38	0	9	290*
CC(C)=CCc1c(O)ccc(C(=O)Cc2ccccc2)c1O	-26	21	nt	-3	611*
CN(C)CCNc1cccc2sc3ccc(O)cc3c(=O)c12	nt	nt	39*	nt	nt
CC(=O)NC(=S)NNC(=O)C(c1ccccc1)c1ccccc1	-10	6	0	16	62*
CCn1nc(/C=C/c2ccccc2)nc2c(=O)n(C)c(=O)nc1-2	-43	99*	-1	98*	276*
CCn1cc(C(=O)O)c(=O)c2cc(F)c(N3CCN(S(=O)(=O)c4ccc(NC(C)=O)cc4)CC3)cc21	-16	99*	0	99*	3
Cc1cc(C(=O)Nc2cccc3c2O[C@H](CN(C)CC2CCCCC2)[C@H](C)CN([C@H](C)CO)C3=O)n(C)n1	nt	nt	0	nt	nt
Cc1noc(C)c1NC(=O)N[C@@H]1CC[C@@H](CCNC(=O)C2CCOCC2)O[C@H]1CO	nt	nt	-6	nt	nt
C[C@@H]1CN([C@@H](C)CO)C(=O)c2cc(NC(=O)Nc3ccc(F)cc3)ccc2O[C@@H]1CN(C)S(=O)(=O)c1ccc(F)cc1	nt	nt	-1	nt	nt
Cc1cccc2sc(NNC(=O)c3ccc(S(=O)(=O)N4CC(C)CC(C)C4)cc3)nc12 (stereo not drawn)	30	-3	2	14	285*
CCNC(=O)[C@@H]1[C@@H](CO)[C@@H]2Cn3c(ccc(-c4ccccc4)c3=O)[C@@H]2N1Cc1ccccn1	nt	nt	-1	nt	nt
CN(C)CCSc1nc(-c2ccccc2)nc2c1CCCC2	nt	2	0	2	nt
C[C@H]1COc2c(N3CCN(C)CC3)c(F)cc3c(=O)c(C(=O)O)cn1c23	3	nt	2	nt	0
SMILES	PrP UTR inh	ugtP null kill	TcdB GH inh	RN4220 kill	PfHsp40 rescue
COc1ccc(CCC(=O)NC(C)C)cc1	-24	-5	0	3	39*
N#C[C@@H]1[C@H](c2ccc(-c3cccc(F)c3)cc2)[C@@H](CO)N1C(=O)c1cccnc1	nt	nt	0	nt	nt
C=CCc1cccc(/C=N/NC(=O)c2ccccc2OC)c1O	-22	nt	0	nt	50*
CCC(=O)NC(c1ccc(Cl)cc1Cl)c1ccc2cccnc2c1O (stereo not drawn)	19	nt	-1	nt	122*
COc1ccc(NN=C(C#N)C(N)=O)cc1	nt	1	nt	8	nt
O=C(Nn1c(SCc2ccccc2F)nc2ccsc2c1=O)c1ccccc1	-24	37	0	65	0
O=C(NCc1nnc2c(C(F)(F)F)cc(Cl)cn12)c1ccc(Br)o1	-14	-12	2	6	-1
Cc1cc(C(=O)CSc2ccc(F)cc2)cc(C)c1OC(=S)N(C)C	68*	42	nt	-2	3
Cc1ccc(Cc2c(-c3ccccc3)nc3cc(C)ccn23)cc1	nt	nt	1	nt	nt
COc1ccccc1-c1sc2ccccc2c1-c1ccc2c(c1)OCCO2	-29	99*	3	-10	1
COc1ccc(C(C)=NNc2nc3ccccc3nc2C)cc1	nt	1	nt	7	nt
Cc1nnc(SCSc2nnc(C)s2)s1	-23	-4	nt	-7	-1
C[C@H]1CN([C@@H](C)CO)C(=O)c2cc(NC(=O)CCC(F)(F)F)ccc2O[C@H]1CN(C)Cc1ccc(C(F)(F)F)cc1	nt	nt	2	nt	nt
CCC(=O)Nc1ccc2c(c1)OC[C@H](C)N(C(=O)C1CC1)C[C@H](C)[C@H](OC)CN(C)C2=O	nt	nt	0	nt	nt
C[C@H](CO)N1C[C@H](C)[C@@H](CN(C)S(=O)(=O)c2cccs2)OCCCC[C@H](C)Oc2ccc(NS(=O)(=O)c3ccc(F)cc3)cc2C1=O	nt	nt	0	nt	nt
CC(=O)Nc1ccc(NC(=O)c2cccc(S(=O)(=O)N(C)C3CCCCC3)c2)cc1	-13	2	-10	5	0
O=C1CC(c2ccc(O)cc2)Oc2cc(O)cc(O)c21 (stereo not drawn)	-20	-9	2	6	1
CCOc1ccccc1N1CCN(C(=O)c2cc(-c3cc(OC)ccc3OC)nc3ccccc23)CC1	-1	-5	-1	13	31*
Oc1ccc(N=Nc2ccc3c(c2)OCCO3)c2cccnc12	17	4	2	12	268*
O=[N+]([O-])c1ccccc1-c1cc(-c2ccccc2)cc(-c2ccccc2)[n+]1Cc1ccccc1Cl	nt	98*	2	86*	nt
NCC[C@H]1CC[C@@H](NC(=O)c2ccccc2F)[C@@H](CO)O1	nt	nt	-2	nt	nt
COc1ccc(OCC(=O)Nc2ccc(N3CCOCC3)c(Cl)c2)cc1	-7	3	nt	3	2
C[C@@H]1CN([C@H](C)CO)C(=O)c2cccc(NC(=O)C3CC3)c2O[C@@H]1CN(C)C(=O)Nc1cccc2ccccc12	nt	nt	1	nt	nt
CCn1cc(/C=N\NC(=O)c2ccc3c(c2)c(C)c(C)n3Cc2ccccc2)c(C)n1	-11	nt	nt	nt	72*
O=C(c1cnc2ccccn2c1=O)N1CCCc2ccccc21	-15	1	nt	2	1
CNc1nc(SCc2ccc(C)cc2)nc2c1CCCC2	-10	-16	nt	12	199*
CS(=O)(=O)N(CC(=O)Nc1ccc(S(=O)(=O)N2CCOCC2)cc1)c1ccccc1Br	-8	8	32*	9	0
C[CH2][Hg][S]c1ccccc1C(=O)O	-11	98*	-20	100*	-8
CC(C)=CC1CC(C)C2CCC(C)c3c(O)c(O)c(C)c1c32 (stereo not drawn)	nt	10	nt	-2	nt
